Screens as filed in PubChem.
Shown are actives, neighbours in structure and some others; about 3.3% of the full set was active somewhere.
Sm TGR inh – blocks Schistosoma mansoni thioredoxin glutathione reductase | purified TGR, DTNB reduction, TNB absorbance 405 nm | AID 485364 | actives 3% (n = 360,000) | Potency, µM (highest dose often 114 µM), hits mostly inhibitors; also: nearly all actives have a fitted effect of over 60% in size
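Kinetic colorimetric format: TGR-catalysed, NADPH-driven DTNB reduction monitored via TNB absorbance. Enzyme dispensed at 20 nM; compound exposure 15 min at room temperature before reaction start.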
LmPK inh – blocks Leishmania mexicana pyruvate kinase activity. Q27686. purified LmPK, Kinase-Glo ATP luminescence, 1 h. Potency, µM (highest dose often 57.5 µM), most hits filed as inhibitors. actives 0.37% (n = 290,000). AID 1721
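Screened at intermediate enzyme activity to detect both inhibitors and activators: LmPK at 0.1 nM, with a 0.5 nM enzyme column as activation reference. PEP 0.5 mM, ADP 0.1 mM; ATP detected by luminescence after 1 h.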
TbPYK inhibitor – inhibitors of Trypanosoma brucei pyruvate kinase | Q57TT1 | TbPYK enzyme, Kinase-Glo Plus ATP luminescence, 45 min | Potency, µM (top dose mostly 76.8 µM), hits mostly inhibitors | actives 0.12% (n = 410,000) | AID 624173; also: nearly all actives have a fitted effect of over 50% in size
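Luminescent Kinase-Glo Plus end-point after 45 min room-temperature reaction of T. brucei pyruvate kinase started with 130 uM ADP (final). Buffer TEA 50 mM pH 7.2 with KCl, MgCl2, BSA, Tween-20; titration-based qHTS with fitted concentration-effect curves.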
RE007 growth inh – less growth of the S. pombe RE007 Vpr strain; S. pombe RE007 Vpr strain, BacTiter-Glo ATP luminescence, 24 h; Potency, µM (highest dose often 92.2 µM), usual class: inhibitors; AID 651644; actives 0.21% (n = 360,000); active = well fitted falling curve with a large enough effect; inconclusive = small, poorly fitted or top-dose-only effect; inactive = no such curve, though single readings can be large or run the other way; also: nearly all actives have a fitted effect of over 50% in size
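Fission yeast strain RE007, carrying one chromosomally integrated HIV-1 vpr copy, was seeded at OD 0.01 in PMG+AL medium with 23 nL pinned compound. After 24 h at 30 °C and 99% humidity, viability was read by BacTiter-Glo luminescence.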
Giardia FBPA inh – inhibitors of Giardia lamblia fructose-1,6-bisphosphate aldolase | A8B2U2 | purified Giardia FBPA | Potency, µM (top dose mostly 59.6 µM), actives largely listed as inhibitors | actives 0.71% (n = 290,000); also: nearly all actives have a fitted effect of over 55% in size
Target sequence (A8B2U2 whole entry, looked up): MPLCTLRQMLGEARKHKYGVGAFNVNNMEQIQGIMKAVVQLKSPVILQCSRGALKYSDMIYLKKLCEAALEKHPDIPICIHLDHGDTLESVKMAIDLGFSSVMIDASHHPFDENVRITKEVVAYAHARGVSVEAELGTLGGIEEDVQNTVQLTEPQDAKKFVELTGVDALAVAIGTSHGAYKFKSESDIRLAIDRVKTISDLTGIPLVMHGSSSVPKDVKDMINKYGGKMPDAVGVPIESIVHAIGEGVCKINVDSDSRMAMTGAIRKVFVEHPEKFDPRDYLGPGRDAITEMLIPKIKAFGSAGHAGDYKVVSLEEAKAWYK
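Giardia FBPA (40 nM reagent) was preincubated 10 min at RT with compound (up to 57.5 uM final), then substrate plus GAPDH/TPI/NAD/arsenate coupling system with diaphorase/resazurin was added; resorufin fluorescence (525/598 nm) was read after 20 min.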
Large screens that a line does not name were inactive. Unless noted, calls follow the shape of the dose curve; as a rule, active = well fitted curve in the direction sought with a large enough effect; inconclusive = small, poorly fitted or top-dose-only effect, or another doubt; inactive = no such curve, though single readings can be large; an effect the other way counts as inactive or inconclusive.

O=c1oc2ccccc2c(N2CCCC2)c1CN1CCCC1	Sm TGR inh 35µM
CCSc1nnc(NC(=O)/C=C/c2ccco2)s1	Sm TGR inh 22µM
Oc1ccc(-c2n[nH]c(=S)n2-c2ccc3c(c2)OCCO3)cc1	LmPK inh inconclusive, TbPYK inhibitor 4.5µM
CCSc1ccc([C@@H]2[C@@H]3C(=O)N(CC)C(=O)[C@@H]3[C@]3(C(=O)OC)CCCN23)cc1	Sm TGR inh 35µM (no result: LmPK inh, Giardia FBPA inh)
COc1ccc(Cl)cc1-n1c(C)ccc1C	Sm TGR inh 50µM
COc1cc(/C=C/C(=O)Nc2nc3ccc(S(=O)(=O)N(C)C)cc3s2)cc(OC)c1OC	none
CC1CCCCN1C(=O)CCc1nnc(Cc2c[nH]c3ccccc23)o1 (stereo unspecified)	Sm TGR inh 35µM
COc1ccc2nc(N3C(=O)C(O)=C(C(=O)c4ccco4)C3c3ccc(C)o3)sc2c1 (stereo unspecified)	Sm TGR inh 32µM (no result: LmPK inh, Giardia FBPA inh)
COc1ccc(S(=O)(=O)c2c(C)c(NS(=O)(=O)c3ccccc3)cc(C)c2O)cc1	none
CN1CCCN(S(=O)(=O)c2ccc3ccccc3c2)CC1	Sm TGR inh 45µM
O=c1c2c3c(sc2nc2n1CCCC2)CCCC3	RE007 growth inh 28µM
O=C(c1ccco1)[C@@H]1[C@@H]2C(=O)N(c3ccc(F)cc3)C(=O)[C@@H]2[C@H]2C=Cc3ccccc3N21	Giardia FBPA inh inconclusive
CN1CCN(C(c2ccccn2)c2cc(Cl)c3cccnc3c2O)CC1 (stereo unspecified)	Sm TGR inh 1.3µM, RE007 growth inh inconclusive
O=S(=O)(c1ccc2c(c1)OCO2)N1CCN(c2nnnn2-c2ccccc2)CC1	none
CC(C)(C)c1ccc(C(=O)NC2=NC(c3cccc(F)c3)CC(=O)N2)cc1 (stereo unspecified)	none (no result: LmPK inh, RE007 growth inh, Giardia FBPA inh)
O=C(Nc1ccc(C(F)(F)F)cc1)c1cc(S(=O)(=O)NCC2COc3ccccc3O2)ccc1F (stereo unspecified)	none
COc1ccccc1NC(=O)Cn1c(=O)n(Cc2ccccc2)c(=O)c2ccccc21	none (no result: LmPK inh, RE007 growth inh, Giardia FBPA inh)
c1csc(-c2nc3c4ccccc4c4ccccc4c3[nH]2)c1	none
COc1ccc(OC)c(NS(=O)(=O)c2cc3c(cc2Cl)N(C(C)=O)CCO3)c1	Sm TGR inh 2.5µM (no result: LmPK inh, RE007 growth inh, Giardia FBPA inh)
O=[N+]([O-])c1c(Nc2ccc(O)cc2)cc(Cl)c2nonc12	Sm TGR inh 0.32µM (no result: RE007 growth inh)
Cc1ccc2occ(CN3CCN(c4ccccc4)CC3)c(=O)c2c1	Sm TGR inh 25µM
O=[N+]([O-])c1ccc(-c2nc(Cl)c3c(n2)CCCC3)o1	none (no result: Sm TGR inh, LmPK inh, Giardia FBPA inh)
CC(=O)c1cnc2cc(C)nn2c1C	none
O=c1c2c3c(sc2nc2n1CCC2)CCCCC3	none (no result: Sm TGR inh)
COc1cc(O)oc1C=Nc1ccc(Cl)cc1Cl	Sm TGR inh 79µM
C[N+]1(C)CCC(=C2c3ccccc3CC(=O)c3sccc32)CC1	Sm TGR inh 28µM (no result: Giardia FBPA inh)
CC1(C)CC(=O)C2=C(C1)OC(N)=C(C#N)C21CCN(Cc2ccccc2)CC1	Sm TGR inh 14µM
CCOC(=O)c1sc(N2C(=O)C(O)=C(C(=O)c3ccco3)C2c2ccco2)nc1C (stereo unspecified)	Sm TGR inh 25µM
CCOc1cc(Br)c(Br)c(C=Nc2ccc(NC(C)=O)cc2)c1O	RE007 growth inh inconclusive
Cc1cc(N2CCCC(C(=O)Nc3cccc(Cl)c3)C2)n2ncnc2n1 (stereo unspecified)	none
Cn1c(Cn2cnc([N+](=O)[O-])n2)nnc1SCC(=O)Nc1cccc(Cl)c1	none
NC(=O)c1ccc(NCCc2ccccc2)c([N+](=O)[O-])c1	none
O=C(/C=C/c1ccccc1)Nc1cccnc1	none
CCC1CCCCN1C(=O)CCc1nnc(Cc2c[nH]c3ccccc23)o1 (stereo unspecified)	Sm TGR inh 25µM
O=C1c2[nH]nc(-c3ccccc3O)c2C(c2ccc(F)cc2)N1CC1CCCO1 (stereo unspecified)	none
COc1ccc2nc(SCC(=O)NC3CCCc4ccccc43)[nH]c2c1 (stereo unspecified)	none
O=C(/C=C/c1ccco1)NC1=NCCS1	Sm TGR inh 45µM
CN(CCC1CCCCO1)C(=O)CCc1nnc(Cc2c[nH]c3ccccc23)o1 (stereo unspecified)	Sm TGR inh 89µM (no result: Giardia FBPA inh)
O=C(CN1C(=O)c2cccc3cccc1c23)NCC1CCCO1 (stereo unspecified)	Giardia FBPA inh inconclusive
COc1ccc(C(C[N+](=O)[O-])c2c(C)cc3ccccn23)cc1 (stereo unspecified)	Sm TGR inh 28µM, RE007 growth inh inconclusive, Giardia FBPA inh inconclusive
COCCN1C(=O)C(CC(=O)Nc2ccc(C(C)=O)cc2)SC1=Nc1ccccc1 (stereo unspecified)	none
Cc1n[nH]c(=S)n1/N=C/c1ccc(-c2ccccc2[N+](=O)[O-])o1	TbPYK inhibitor 7.9µM
Cc1ccc(S(=O)(=O)Cn2nnnc2C(C(C)C)N2CCSCC2)cc1 (stereo unspecified)	Sm TGR inh inconclusive
c1ccc2sc(NN=C3CCCCCC3)nc2c1	RE007 growth inh inconclusive (no result: Sm TGR inh)
O=C(CCCc1ccccc1)Nc1cccnc1Cl	none (no result: Sm TGR inh)
Cc1ccc2nsnc2c1S(=O)(=O)Nc1cccc2nsnc12	Sm TGR inh 45µM, Giardia FBPA inh inconclusive
CCOc1ccc(CC(=O)NC2CC(C)(C)N(C)C(C)(C)C2)cc1OCC	none (no result: LmPK inh, Giardia FBPA inh)
O=C1/C(=C\c2ccco2)NC(=S)N1c1ccccc1	none
COc1cc(OC)c(NS(=O)(=O)c2cc3c(cc2C)N(C(C)=O)CCO3)cc1Cl	none (no result: LmPK inh, RE007 growth inh, Giardia FBPA inh)
CCN1C(=O)C2(C(C(=O)c3ccc(C)o3)=C(O)C(=O)N2CCCN(C)C)c2ccccc21 (stereo unspecified)	Sm TGR inh 32µM
Oc1ccc(NCc2cccc(OCc3ccccc3)c2)cc1	Sm TGR inh 13µM, TbPYK inhibitor inconclusive, Giardia FBPA inh 16µM
O=[N+]([O-])c1c(Nc2ccccn2)cc(Cl)c2nonc12	Sm TGR inh 0.89µM, RE007 growth inh 8.9µM, Giardia FBPA inh 0.45µM
CNS(=O)(=O)c1ccc2nc(NC(=O)/C=C/c3ccco3)sc2c1	Sm TGR inh 22µM
CCOc1ccc(CC(=O)C2C(=O)CC(C)(C)CC2=O)cc1OCC	Sm TGR inh 13µM
Cc1cccc(Cn2cc(C(=O)Nc3ccc(F)c(C(F)(F)F)c3)ccc2=O)c1	none (no result: LmPK inh, RE007 growth inh, Giardia FBPA inh)
O=C1CC(N2CCCc3ccccc32)C(=O)N1c1ccccc1 (stereo unspecified)	Sm TGR inh 25µM
COc1ccccc1/C=C/c1nc(S(=O)(=O)c2ccccc2)c(NCCN(C)C)o1	Sm TGR inh 22µM
Cc1c(C)[n+](=O)c2c(n1[O-])C(Br)CCC2Br (stereo unspecified)	Sm TGR inh 40µM
CN(C)c1ccc(-c2n[nH]c(=S)n2-c2ccccc2)cc1	TbPYK inhibitor inconclusive
O=C(O)c1ccc(-c2nnc(-c3ccccc3)o2)cc1	LmPK inh 13µM
O=C(CN1C(=O)NC2(CCCCC2)C1=O)Nc1ccccc1N1CCCC1	none (no result: LmPK inh, Giardia FBPA inh)
CCc1nnc(NC(=O)/C=C/c2ccco2)s1	Sm TGR inh 40µM
